{
  "source": "ChEMBL document CHEMBL3988442",
  "about": "“University of Dundee, Small-Polar-MMV Screening Library” (2021)",
  "data": [
    {"target": "Shiga toxin 2 (Escherichia coli O157:H7) (UniProt P09385+P09386)", "test": "E. coli 0.157:H7 Shiga Toxin SOP - stx2 screening assay", "assay_type": "functional", "set-up": "scale not given: direction of the effect not stated beside the values", "details": "30 µM", "units": {"Percent Effect": "%"}, "values": [
      {"compound": "O=C(c1cccc(F)c1)N1CCN2C[C@H](OCc3cccnc3)C[C@H]2C1", "Percent Effect": -4.11},
      {"compound": "CCC(=O)N1CCC(c2nc3ccc(NC(C)C)cn3n2)CC1", "Percent Effect": -40.8},
      {"compound": "CN(C)c1nccc(N2CCO[C@H]3CN(CC4CCOCC4)C[C@H]32)n1", "Percent Effect": -89.3},
      {"compound": "CC(C(=O)N1CCN(c2ccccc2Cl)CC1)n1cncn1", "note": "(stereo not given)", "Percent Effect": -19.8},
      {"compound": "c1ccc(OCc2nnc3n2CCN(CC2CCOCC2)C3)nc1", "Percent Effect": 7.95},
      {"compound": "CCc1nc(NCCCOC)c2c(n1)c(C)nn2C", "Percent Effect": -21.6},
      {"compound": "CCc1nc(C)c(C(=O)NCCNc2ncccn2)s1", "Percent Effect": 30.3},
      {"compound": "Cc1nc2ccccc2c(=O)n1CCC(=O)N1CCNC(=O)C1", "Percent Effect": 27.4},
      {"compound": "CC(C)CN1CCC2(CCN(Cc3ccoc3)CC2)C1=O", "Percent Effect": -11.6},
      {"compound": "CCn1nc(-c2ccccc2F)ccc1=O", "Percent Effect": -6.78},
      {"compound": "Cn1ccnc1CNC(=O)N1CCCC(Cc2nccn2C)C1", "note": "(stereo not given)", "Percent Effect": -13.5},
      {"compound": "COc1cccc(CN2CCCC(Nc3cccc(F)c3)C2)c1O", "note": "(stereo not given)", "Percent Effect": 11.2},
      {"compound": "CC1c2ncc(Cn3cncn3)n2CCN1C(=O)C1CCOCC1", "note": "(stereo not given)", "Percent Effect": -10.6},
      {"compound": "CC(C)c1nn(C)c(Cl)c1CNC1CCOc2ccccc21", "note": "(stereo not given)", "Percent Effect": 27.5},
      {"compound": "CN1CCCC1CNC(=O)c1nnn(-c2ccc(F)cc2)c1C1CC1", "note": "(stereo not given)", "Percent Effect": -26},
      {"compound": "CCOc1cccc2c1OCC(C(=O)NS(=O)(=O)Cc1ccccc1)=C2", "Percent Effect": 23.7},
      {"compound": "Cc1nc(-c2ccsc2)ccc1C(=O)O", "Percent Effect": -2.78},
      {"compound": "Cc1cnc(CN2CCOC(CNc3cccnn3)C2)cn1", "note": "(stereo not given)", "Percent Effect": 6.13},
      {"compound": "CCc1cc(O)nc(C2CCCN2C(=O)c2cc(C)no2)n1", "note": "(stereo not given)", "Percent Effect": 1.09},
      {"compound": "c1cnn(Cc2nnc3n2CCCN(CC2CCOCC2)C3)c1", "Percent Effect": 18.5},
      {"compound": "CNC(=O)c1ccc(C2CN(C(=O)c3cncs3)CCO2)nc1", "note": "(stereo not given)", "Percent Effect": -3.71},
      {"compound": "O=C(NCc1cncc2c1CCN(Cc1cccs1)C2)C1CC1", "Percent Effect": -27.9},
      {"compound": "O=C(C1CCOC1)N1CC[C@@H](O)[C@@H]1Cc1ccccc1", "note": "(stereo not given in full)", "Percent Effect": -16.7},
      {"compound": "O=C1COc2ccc(C(=O)NS(=O)(=O)c3ccc(F)cc3F)cc2N1", "Percent Effect": 17.8},
      {"compound": "Cn1cc(C[C@H]2[C@H](O)CCN2CC2CC2)cn1", "Percent Effect": 2.72},
      {"compound": "CN1CCCn2c(nc(CNC(=O)c3ccsc3)cc2=O)C1", "Percent Effect": -9.45},
      {"compound": "O=C(Cc1cn2ccsc2n1)N1CCCC(n2cncn2)C1", "note": "(stereo not given)", "Percent Effect": -30},
      {"compound": "CC(C)n1c(=O)nc2n1C(=O)N(c1ccc(F)cc1)C2", "Percent Effect": 2.99},
      {"compound": "CC(C)Nc1ccc2nc(C3CCN(C(C)C)CC3)nn2c1", "Percent Effect": -8.89},
      {"compound": "CC(=O)N1CC(=O)N(c2ccccc2)CC12CCN(Cc1cccs1)C2", "note": "(stereo not given)", "Percent Effect": -33.9},
      {"compound": "CCC(=O)N1CCN(C(=O)CCn2cccn2)CC1", "Percent Effect": -8.34},
      {"compound": "OCC1CCCN1c1cc(N2CCC(OC3CCCC3)CC2)ncn1", "note": "(stereo not given)", "Percent Effect": 7.55},
      {"compound": "N#Cc1ccc(C(=O)N2CCC3(CC2)C(=O)Nc2ccccc23)cn1", "Percent Effect": 1.52},
      {"compound": "COc1ccccc1CC(=O)N1CCC(NCc2cc[nH]c2)CC1", "Percent Effect": -11.8},
      {"compound": "N#Cc1ccc(OCCN2CCc3c(ncn3C3CC3)C2)cc1", "Percent Effect": -40.3},
      {"compound": "CN(CC1CCCCO1)C(=O)c1ccnc(OC2CCC2)c1", "note": "(stereo not given)", "Percent Effect": -8.22},
      {"compound": "Nc1cc(CCCNC(=O)NC2CC2)nn1-c1ccccc1", "Percent Effect": -2.96},
      {"compound": "Cc1cc(C)n(CC2CCCN2C(=O)Cc2c(C)noc2C)n1", "note": "(stereo not given)", "Percent Effect": 9.09},
      {"compound": "COc1c(C2CCCN2C(=O)Cc2c(C)noc2C)c(C)nn1C", "note": "(stereo not given)", "Percent Effect": 6.14},
      {"compound": "CCOc1cccc(NS(=O)(=O)c2cc(C)c(C(=O)O)s2)c1", "Percent Effect": -10.3}
    ]}
  ]
}
